Assay results reported in ChEMBL document CHEMBL5308504, “Tm Shift (DSF) assay results for EUbOPEN Chemogenomics Library” (2023).

target: Bromodomain-containing protein 4 (Homo sapiens) (UniProt O60885); details: Compound concentration 20.0 uM, Protein concentration 2.0 uM, Result type QC Liability

SMILES | ΔTm [°C]
Cc1nnc2n1-c1sc(CCC(=O)N3CCOCC3)cc1C(c1ccccc1Cl)=NC2 | -0.19
Cc1nnc2n1-c1sc3c(c1C(c1ccccc1Cl)=NC2)CC(C(=O)N1CCOCC1)C3 (stereo not given) | 0.62
C[C@]12CC[C@@H]3c4ccc(C(N)=O)cc4CC[C@H]3[C@@H]1CC=C2c1cncc(F)c1 | 0
CNc1nc(-c2cc(C(=O)N3CCN(Cc4ccc(Cl)cc4)CC3)c(Cl)cn2)cs1 | 0.71
CO[C@@H](C)CN1CC[C@]2(C)c3cc(O)ccc3C[C@H]1C2(C)C | -1.9
Clc1ccccc1C(c1ccccc1)(c1ccccc1)n1cccn1 | -0.07
COc1ccc(OC(=O)N(CC(=O)O)Cc2ccc(OCCc3nc(-c4ccccc4)oc3C)cc2)cc1 | -4.38
COP(=O)(CCC(N)C(=O)O)Oc1cccc(CC(=O)O)c1 (stereo not given) | -0.52
C=CC(=O)Nc1ccc2[nH]c(=O)n(C3CCN(Cc4ccc(-c5ccc6c(c5)NC(=O)CO6)cc4)CC3)c2c1 | 0.27
N[C@H](C(=O)O)[C@@H]1CC(Cl)=NO1 | -0.13
C[C@@H]1CC[C@@]2(OC1)O[C@H]1[C@@H](O)[C@H]3[C@@H]4CC[C@H]5C[C@@H](O[C@@H]6O[C@H](CO)[C@H](O[C@@H]7O[C@H](CO)C(O)[C@H](O[C@@H]8OC[C@@H](O)[C@H](O)[C@H]8O)[C@H]7O[C@@H]7O[C@H](CO)[C@H](O)[C@H](O[C@@H]8O[C@H](CO)[C@@H](O)[C@H](O)[C@H]8O)[C@H]7O)[C@H](O)[C@H]6O)[C@H](O)C[C@]5(C)[C@H]4CC[C@]3(C)[C@H]1[C@@H]2C (stereo not given in full) | -1.87
Cc1nnc2n1-c1sc3c(c1C(c1ccccc1Cl)=NC2)C[C@@H](C(=O)N1CCOCC1)C3 | 1.2
CCC(=O)O[C@@H](OP(=O)(CCCCc1ccccc1)CC(=O)N1C[C@H](C2CCCCC2)C[C@H]1C(=O)O)C(C)C (stereo not given in full) | -0.8
CC[C@H]1[C@@H](O)[C@@H]2[C@H](CC[C@]3(C)[C@@H]([C@H](C)CCC(=O)O)CC[C@@H]23)[C@@]2(C)CC[C@@H](O)C[C@@H]12 | -3.05
OCC1OC(n2cnc3cc(Cl)c(Cl)cc32)C(O)C1O (stereo not given) | 0.7
C[C@H](CCC(=O)O)[C@H]1CC[C@H]2[C@@H]3CC[C@@H]4C[C@H](O)CC[C@]4(C)[C@H]3CC[C@]12C | -7.72
CN1CCN(C(=O)Cc2ccc(N/C(=C3\C(=O)Nc4cc(Cl)ccc43)c3ccccc3)cc2)CC1 | -3.18
CO[C@H](C)CN1CC[C@@]2(C)c3ccc(O)cc3C[C@@H]1C2(C)C | -0.17
O=C1CCC(N2Cc3cc(CNC(=O)C(F)(F)c4ccc(Cl)cc4)ccc3C2=O)C(=O)N1 (stereo not given) | -1.23
C[C@@H](CO)CCC[C@@H](C)[C@H]1CC[C@H]2[C@@H]3CC=C4C[C@@H](O)CC[C@]4(C)[C@H]3CC[C@]12C | -3.47

SMILES | ΔTm [°C]
C[C@@H](CN1CC[C@@]2(C)c3cccc(O)c3C[C@@H]1C2(C)C)OCc1ccccc1 | -0.17
CNC(=O)c1cc(C(=O)NC2CC2)cn(Cc2ccccc2)c1=O | -1.08
CCCn1cc(-c2cc(C3C(=O)N(CC)c4ccc(C(F)(F)F)cc4N(c4ccccc4)C3=O)cc(OC)c2O)cn1 (stereo not given) | 1.56
CCN(CC)CCO[C@H]1CC[C@@]2(C)C(=CC[C@@H]3[C@@H]2CC[C@]2(C)C(=O)CC[C@@H]32)C1 | -1.53
CN(C(=O)CCOCCOCCOCCOCCNc1cccc2c1C(=O)N(C1CCC(=O)NC1=O)C2=O)[C@H]1CC[C@@]2(C)[C@@H](CC[C@@H]3[C@@H]2CC[C@]2(C)[C@@H](c4ccc5ccncc5c4)CC[C@@H]32)C1 (stereo not given in full) | -2.19
COc1nc2ccc([C@@](O)(c3ccc(Cl)cc3)c3cncn3C)cc2c(Cl)c1Cc1ccc(-n2cccn2)cc1 | -0.83
C=C[C@@]12CCc3cc(O)ccc3[C@H]1CC[C@@]1(C)[C@H]2CC[C@@H]1O | 0.82
O=C(NCCN1CCC2(CC1)C(=O)NCN2c1cccc(F)c1)c1ccc2ccccc2c1 | -0.54
C=CC(=O)N1CCC[C@@H](n2nc(-c3ccc(Oc4ccccc4)cc3)c3c(N)ncnc32)C1 | -4.44
CS(=O)(=O)c1ccc(-c2cnc(N)c(C(=O)Nc3ccccc3)n2)cc1 | 0.79
C=CC(=O)Nc1cc(-c2nn(C3CCC(N4CCN(C(C)=O)CC4)CC3)c3ncnc(N)c23)ccc1Oc1ccccc1 (stereo not given) | -0.22
CCN1C(=O)C(c2cccc(C(=O)O)c2)C(=O)N(c2ccccc2)c2cc(C(F)(F)F)ccc21 (stereo not given) | -0.84
CCOP(=O)(OCC)C(=Cc1cc(C(C)(C)C)c(O)c(C(C)(C)C)c1)P(=O)(OCC)OCC | -3.19
Cc1nnc2n1-c1sc3c(c1C(c1ccccc1Cl)=NC2)C[C@H](C(=O)N1CCOCC1)C3 | -0.46
CO[C@H](C)CN1CC[C@]2(C)c3cccc(O)c3C[C@H]1C2(C)C | -1.2
Cc1ccc2c(N)c(C(=O)NC3CCc4cc(N5CC6CCC(C5)N6)ccc4C3)sc2n1 (stereo not given) | -0.53
Cn1ncc(-c2nc(N[C@H]3CC[C@H](N)CC3)ncc2Cl)c1CC1CC1 | -0.39
Cc1cc(Cl)ccc1S(=O)(=O)NC[C@H]1C2CCC(CC2)[C@@H]1/C=C\CCCC(=O)O | -1.69
COc1ccc(-n2nc(C(F)(F)F)cc2-c2ccc(Cl)cc2)cc1 | -1.21
C[C@H](CCC(=O)O)[C@H]1CC[C@H]2[C@@H]3[C@@H](O)C[C@@H]4C[C@H](O)CC[C@]4(C)[C@H]3CC[C@]12C | -2.97
